Among the data in ChEMBL document CHEMBL4513216, “Probing the Open Global Health Chemical Diversity Library for Multistage-Active Starting Points for Next-Generation Antimalarials” (ACS Infect Dis, 2020) are INHIBITION values, retold here.

The campaign covered roughly 69,000 compounds. About 8,600 (12%) showed an effect of 50% or more. The entries come from a sample that favours strong results as a whole.

The test system of this experiment is Plasmodium berghei. Kind of experiment: Screen against P. berghei liver stage (PbLuc), transformed with Luciferase, at 10uM. It is filed as functional, HepG2. The note with it: tested at 10 uM.
Take `COc1cc(C(=O)N2CCC(c3n[nH]c(C)n3)CC2)cc(OC)c1C`: the INHIBITION is given as 0.914%. The figure for `COc1ccc([C@@H]2CN(C(=O)c3cscn3)C[C@H]2C(=O)O)cc1` is -9.32%. The figure for `COCCCn1cnnc1CNc1cc(C)nc2ccnn12` is 27.9%; for `CCN1CCN(C2CCN(C(C(N)=O)c3ccc(F)cc3)CC2)C1=O` (centres undefined) it is 16.6%.

Turning to `Cc1cc(F)cc(S(=O)(=O)Nc2noc(C)n2)c1`, the INHIBITION was 31.5%. The figure for `CCC(=O)N1CCC2(CC1)COCCN2Cc1ccc(F)cc1` is 66%; for `CC(C)Cc1nc(CNCc2cccc(N3CCCC3=O)c2)no1` it is -20.5%; for `COc1cccc(CC(=O)N2CCN(C)c3ncccc3C2)c1` it is -93%.

Turning to `CCC[C@@H]1CN(Cc2ccc(N(C)C)nc2)C[C@H]1N(C)C`, the INHIBITION was 36.5%. As for `CC(Cn1cccn1)NC(=O)N1CCN(Cc2ccsc2)CC1` (centres undefined), the INHIBITION is on record as 4.71%.

For `CC(C)N1CCC(C(=O)N2CCN(c3cccc(C(=O)O)c3)CC2)CC1`, the INHIBITION is recorded as 43.9%. The result for `Cc1ccc(-n2cccn2)cc1S(=O)(=O)N1C[C@H](C2CC2)[C@@H](N)C1` reads 59.5%; that for `CCc1nc(C2CCCN(C(=O)c3cnn(CC)c3)C2)no1` (centres undefined), -8.69%. For the compound `CCN(CC)C(=O)c1ccc(Cl)c(NC(=O)c2cc(C(C)C)on2)c1`, the INHIBITION is listed as 43%.

With `Cc1nc(CO[C@H]2CN(Cc3cccs3)[C@@H]3COC[C@H]23)cs1`, the INHIBITION is recorded as 18.2%. The result for `CC(N)Cc1ccccc1Sc1ccccc1` (centres undefined) reads 24.7%; that for `CC/C=C(/C)C(=O)N1CCN(C2=NCC(C)S2)CC1` (centres undefined), 30.3%; that for `COCC1COCCC12CCN(C(=O)Cc1ccc(F)cc1)CC2` (centres undefined), 0.542%. The result for `Fc1cnc(N2CCO[C@H]3CN(CC4CCCCC4)C[C@H]32)nc1` reads 30.3%. The figure for `CC1COCCN1Cc1nc(-c2ccc(Br)s2)no1` (centres undefined) is -50.8%. Turning to `CCc1nccn1CCNC1CCN(c2nc3ccc(Cl)cc3s2)CC1`, the INHIBITION amounted to 78.1%. Consider `CN(C)c1ccc(C(=O)N2CCCC(n3cncn3)C2)nn1` (centres undefined), for which the INHIBITION worked out at 0.411%. The figure for `OCC1CCCN(Cc2c(C3CCCC3)[nH]c3ncccc23)C1` (centres undefined) is 69.3%. The figure for `c1cnc(NCC2Cn3nnc(-c4ccsc4)c3CO2)nc1` (centres undefined) is 45.1%; for `Cc1cc(C[C@@H]2CCC[C@H]2NCc2cc(F)ccc2F)on1` it is -1.85%.

On to `O=C(c1ccc[nH]1)N1CCCn2c(CNC3CCC3)nnc2C1`, for which the INHIBITION is given as 45.7%. The figure for `NC(=O)c1ccc(OCC(=O)NS(=O)(=O)c2ccc3c(c2)CCC3)cc1` is 15.533%; for `COCCCOc1ccc(C(=O)N(C)CCC(C)C)cn1` it is 39.7%. The figure for `O=C(NC1CC1)C1CCN(c2cccc(C(F)(F)F)n2)CC1` is 86.8%; for `CN(Cc1cn2c(n1)CN(C1CCOC1)CC2)Cc1ccco1` (centres undefined) it is 10%; for `Cc1ccc(CN2CCC3(CC2)CC(c2cccnc2)CO3)s1` (centres undefined) it is 50.1%. Consider `Cc1ccc(C(=O)NS(=O)(=O)Cc2ccon2)c(C)c1`, for which the INHIBITION is listed as 12.8%. With `COc1ccccc1OCCNCCn1cccn1`, the INHIBITION turned out to be 19.4%.

With `COc1ccc(C(=O)COc2coc(CN3CCCCC3)cc2=O)cc1`, the INHIBITION was found to be 44.9%. The figure for `Cc1cc(C(=O)N2CCc3nc(N4CCOCC4)nc(C)c3C2)c(C)o1` is 55.7%; for `Cn1cc(CNC2CCCOc3c2ccc2ccccc32)cn1` (centres undefined) it is -28.7%. The result for `c1cncc(OCc2n[nH]c3c2CN(Cc2cccs2)C3)c1` reads 51.2%; that for `O=C(NC1CC1)N1CCN(c2cnccn2)CC1`, -11.4%; that for `CC(=O)N1CCC(c2ccnc(Nc3cncnc3)n2)CC1`, -2.11%. Turning to `CC(C)C(c1cccnc1)N(C)C(=O)Cc1ccc(O)cc1` (centres undefined), the INHIBITION came out at -30%. Consider `COc1ccc(CN2CCC(O)CC2)c(OC)c1`, for which the INHIBITION worked out at 1.81%. Regarding `Cc1ocnc1C(=O)N1CCC2(CC1)c1nc[nH]c1CCN2CC(C)C`, the INHIBITION is given as 47.4%. As for `Cc1ccc(S(=O)(=O)N2CCC(Oc3ccccn3)CC2)c(C)c1`, the INHIBITION came out at 78.2%.

For `Cc1noc(C(C)SCc2ccccn2)n1` (centres undefined), the INHIBITION was found to be 14.3%. The figure for `O=C1CCSCC(C(=O)N2CCCCC2)N1` (centres undefined) is -18.3%.

`N#Cc1cccnc1OC1CCN(S(=O)(=O)c2ccc(Br)cc2)CC1`: the INHIBITION amounted to 50.4%. The figure for `Cn1cc(CN2CCn3cc(CNC(=O)c4cccn4C)nc3C2)cn1` is 62.6%; for `COCCN1C[C@@H]2COC[C@@H](CC(=O)NCc3cccnc3)[C@@H]2C1` it is 47.4%; for `Cc1cccc(CC2COCCN(Cc3nccn3C)C2)n1` (centres undefined) it is 26.3%. The figure for `Cc1cc(C)c(CNC(=O)NCC(O)c2ccc(Cl)cc2)c(=O)[nH]1` (centres undefined) is 29.2%; for `O=C(Cc1ccsc1)N1C[C@@H]2OCCN(CC3CC3)[C@@H]2C1` it is 31.4%. As to `Cc1cccc(C(=O)N2C[C@@H]3CC[C@H]2CN(S(=O)(=O)N(C)C)C3)n1`, the INHIBITION is on record as 18.2%. Turning to `COCCO[C@@H]1CCN(C(=O)c2ccc(C)o2)[C@@H]1Cc1cnn(C)c1`, the INHIBITION is listed as 21.6%. The result for `Cc1nc(CNCC2CN(C3CC3)CCO2)cs1` (centres undefined) reads 27.4%; that for `Cc1ccccc1CCC1CCCN(Cc2nnc(-c3ccco3)o2)C1` (centres undefined), 35.6%.

As to `CSc1ccc(-c2nc(CN3CCC(CN)C3)c(C)o2)cc1` (centres undefined), the INHIBITION is given as -70.3%. The result for `Cn1cc(C2=CCN(CCCOc3ccc(C(N)=O)cc3)CC2)cn1` reads 53.9%. The result for `CCc1c(C)n(CCOC)c2nc3ccccc3n2c1=O` reads -7.81%; that for `CCc1nc(CC(=O)N2CCCCC2Cn2cccn2)cs1` (centres undefined), 62.6%.

For the compound `O=C(NCCCNC(=O)c1ccc(F)cc1F)c1cccc(O)c1`, the INHIBITION was -2.61%. The result for `Cc1cccc(CO[C@@H]2CO[C@@]3(CCN(S(=O)(=O)N(C)C)C3)C2)n1` reads 63.5%; that for `COC1CN(CCO)S(=O)(=O)c2ccccc21` (centres undefined), 35.1%. With `CCc1ccc(CNC(=O)NCc2nnc3n2CCC3)s1`, the INHIBITION is recorded as 25.1%. As for `CC(C)c1ccc(OCCNC(=O)CN2CCN(C)CC2C)cc1` (centres undefined), the INHIBITION was 32.7%. On to `COc1ccc(CC2CN(C3CCSCC3)CCO2)cc1` (centres undefined), for which the INHIBITION is 35.4%. The figure for `Cc1cc(-c2cccc3c2CCNC3)cnc1-n1cnnc1` is 26.4%; for `CC(c1ccco1)N(C(=O)NCc1ccon1)C1CC1` (centres undefined) it is 72.6%. Consider `O=C(NC1CC1)N1CC[C@@H](O)[C@@H]1Cc1ccccc1`, for which the INHIBITION was -23.3%.

Turning to `CCOC(C)c1nccn1Cc1noc(CC)n1` (centres undefined), the INHIBITION is given as 8.41%. The result for `O=C(c1cnc(-c2ncccn2)s1)N1CCCC1Cn1cccn1` (centres undefined) reads -24.3%. The figure for `CC(=O)N1CCCC2(C1)CN(C(=O)c1ccncc1)CCO2` (centres undefined) is 27.6%; for `Cc1occc1C(=O)NCC(=O)NCCOc1ccc2c(c1)CCC2` it is 42.3%. Take `COc1ccc(C2CC(=O)Nc3c2cnn3C2CCCC2)cc1` (centres undefined): the INHIBITION worked out at -9.67%. The figure for `CC(C)=CCC1(CO)CCCN(Cc2nccs2)C1` (centres undefined) is -21.1%; for `CN(C)C(=O)CNC(=O)c1cc2c(s1)CCN2S(C)(=O)=O` it is 26.3%; for `CN(Cc1nc(N2CCCC2)ncc1-c1ccncc1)C(=O)C(C)(C)C` it is 21.6%. The result for `Cc1ccccc1CC(C)NCc1c(C)nn(C)c1N1CCOCC1` (centres undefined) reads 13.5%; that for `Cc1nc(C2CCCN(C(=O)c3cccc4c3OCCO4)C2)no1` (centres undefined), 15.3%; that for `c1cnc(N2CCO[C@H]3[C@H](OCc4cccnc4)CC[C@@H]32)nc1`, 21.5%. The figure for `CC(C)N1[C@H](Cn2cncn2)C[C@@H]2CN(Cc3cccs3)CC[C@@H]21` is 57.5%. Regarding `CN1CC(=O)N(c2ccccc2)CC12CCN(C(=O)CC1CC1)C2` (centres undefined), the INHIBITION amounted to 4.68%. The figure for `Cn1ccc2c(NC(=O)Cn3ncc4c(c3=O)CCCCC4)cccc21` is 6.29%; for `CN(C)c1ccc(CN2CCN(c3ccc(C#N)cc3)C(=O)C2)cn1` it is 18.9%; for `CCOc1ccccc1CC(=O)N1C[C@H](C2CC2)[C@@H](N)C1` it is 2.66%. The figure for `O=C(O)C1(Cc2ccc(Cl)cc2)CCN(c2ncccc2F)CC1` is 52%. For the compound `C1CC(CN2CCc3c(nnn3CC3CC3)C2COCC2CC2)C1` (centres undefined), the INHIBITION is recorded as 43.3%. As to `CCc1ccccc1OCCN(C)C(=O)CCN1CCCO1`, the INHIBITION is 42.4%. The figure for `CC(C)c1cc(COCCCC(=O)O)no1` is 38.2%; for `c1cc(CNCC2CNc3ccnn3C2)cc(N2CCCCC2)n1` (centres undefined) it is 37%. Consider `CC(=O)N1CCC(C(=O)c2cc(C)cnc2N)CC1`, for which the INHIBITION is recorded as 39.2%. The result for `Cc1ccc(N2CCC3(CC2)CCN(C2CCOC2)CC3)nn1` (centres undefined) reads 8.85%.

For the compound `CCOCC1CN(C(=O)c2cccnc2)Cc2cnn(C)c21` (centres undefined), the INHIBITION is on record as -2.35%. The figure for `Cc1ccc(-c2nnc(C(C)NCCn3cc(C)cn3)o2)cc1` (centres undefined) is -3.87%. The result for `CCOCCNC(=O)C1CCC(=O)N(CCc2ccc(Cl)cc2)C1` (centres undefined) reads 42.5%; that for `CC(C)Oc1ncccc1CNC(=O)Nc1ccccn1`, -17.6%. The figure for `CC(NCc1ccco1)c1nnc2n1CCCC2` (centres undefined) is 52.9%; for `CS(=O)(=O)c1ccc(C(=O)N2CCCC(n3cncn3)C2)o1` (centres undefined) it is 21.8%; for `COC[C@]1(O)CCN(Cc2ccc(N(C)C)nc2)CC1(C)C` it is 22.6%.

Take `Cc1ccc(NC(=O)Nc2c[nH]c(=O)[nH]c2=O)c(C)c1`: the INHIBITION came out at 50.8%. The result for `c1ccc(CN2CCOC3(CCCN(c4nccs4)C3)C2)cc1` (centres undefined) reads 43.9%; that for `Cn1cccc1C(=O)N1CCC(c2nnc(Cn3ccnc3)n2C)CC1`, -10.3%; that for `Cc1cc(S(=O)(=O)NCC[S+](C)[O-])c(F)cc1F` (centres undefined), 37.6%. The figure for `CCOc1cc(CNc2nnn(C)n2)ccc1OCc1ccc(Cl)cc1` is 63.1%.

`O=C(c1ccnc(C2CCNCC2)c1)N1CCCC1`: the INHIBITION was 7.43%.
